Consider 40 molecules from PubChem BioAssay (NCI).

SMILES strings stand for the structures. About 79,000 compounds went through this panel and 15% of them were active in at least one assay; those are over-represented in the sample as a whole. Unmarked numbers belong to inactive results. Active and inactive are the calls of the source. Cut-off read from the data, not from the text of the source: active = growth inhibition above about 70%; inactive = the rest.

One experiment in a line: NCI Yeast Anticancer Drug Screen. Data for the sgs1 mgt1 strain (AID 161).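 Note: 0% = growth of cultures given vehicle only.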 To be noted: S. cerevisiae sgs1 mgt1 strain, at 50.0 µM (retest, dose inferred, filed as 5.0), active compounds read high. The essentials:
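This yeast growth screen uses a strain with defined DNA-repair lesions; compound-treated growth is compared with vehicle-treated growth.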
For the molecule `O=[N+]([O-])c1cc[n+]([O-])c2ccccc12`, the growth inhibition is 99% (active).

Regarding `COc1c[c]([Hg][O]C(C)=O)c(OC)c(NC(=O)CC(C)=O)[c]1[Hg][O]C(C)=O`, the growth inhibition is 93% (active).

As to `CN(C)c1ccc(C2N(Cc3ccc(N(CCCl)CCCl)cc3)CCCN2Cc2ccc(N(CCCl)CCCl)cc2)cc1`, the growth inhibition is 79% (active).

Turning to `CC(=O)c1ccc(-[n+]2c(C)cc(-c3ccccc3)cc2C)cc1`, the growth inhibition was -8%.

With `[O]=[Sb]([OH])([OH])[c]1ccc(NC2OC(CO)C(O)C(O)C2O)cc1` (stereo not given), the growth inhibition was -20%.

For `CCC1CN1P(=O)(Oc1ccccc1)N1CC1CC` (stereo not given), the growth inhibition was 2%.

`CCN(CC)CC(=O)c1cc2ccccc2c2ccccc12`: the growth inhibition is 97% (active).

As to `O=C1CCCC1Cl` (stereo not given), the growth inhibition was 0%.

For the molecule `N#C[S-].[La+3].c1ccc(-c2ccccn2)nc1.c1ccc(-c2ccccn2)nc1.c1ccc(-c2ccccn2)nc1`, the growth inhibition was 99% (active).

As for `O=c1s[se]c2ccccc12`, the growth inhibition was 99% (active).

In the case of `O=C(CCl)Nc1ccc(Cl)cc1`, the growth inhibition is 44%.

On to `O=C1N[C@H]2[C@H](O)[C@H](O)[C@@H](O)[C@H](O)[C@@H]2c2cc3c(c(O)c21)OCO3`, for which the growth inhibition was 58%.

Consider `O=C(Nc1n[c]([Hg][Cl])[c]([Hg][Cl])s1)OCc1ccccc1`, for which the growth inhibition is 99% (active).

`CC[C@@]1(O)C[C@H](OC2CC(N(C)C)C(O)C(C)O2)c2c(cc3c(c2O)C(=O)c2c(O)ccc(O)c2C3=O)[C@H]1C(=O)OC` (stereo not given in full): the growth inhibition is 99% (active).

Turning to `CCCCCc1cc(O)c(CCCC)c(O)c1`, the growth inhibition is 90% (active).

`NC(=O)/C=C/c1ccc([As]=O)cc1` (stereo not given): the growth inhibition was 34%.

Consider `O=[N+]([O-])c1cccc(SC(Cl)(Cl)Cl)c1`, for which the growth inhibition is 99% (active).

Consider `COc1cc(/C=C(/C)[N+](=O)[O-])ccc1O`, for which the growth inhibition was 54%.

In the case of `CCC[CH2][Sn]1([CH2]CCC)[O]CC(CN2CCOCC2)[O]1` (stereo not given), the growth inhibition is 41%.

Take `O=C1CN2CCCCC2CN1` (stereo not given): the growth inhibition is -56%.

As for `CCC[CH2][Sn]([CH2]CCC)([O]C(=O)CCC(C)=O)[O]C(=O)CCC(C)=O`, the growth inhibition was 99% (active).

`C[CH2][Sn]([F])([CH2]C)[CH2]C`: the growth inhibition was 90% (active).

Regarding `CN(C)CCBr`, the growth inhibition was 94% (active).

As for `O=[N+]([O-])c1ccc2c3c(cccc13)CC2`, the growth inhibition is 84% (active).

On to `CC1=CC2CC(C)=C(CC[C@]3(C)CC[C@H]([C@@H](C)C(=O)O)OO3)C(C)(C)C2CC1` (stereo not given in full), for which the growth inhibition is 99% (active).

`ClC(CN1CCCCC1)C(Cl)c1ccccc1` (stereo not given): the growth inhibition was 53%.

In the case of `CCOC(=O)c1ccc(N=Cc2ccc(N(CCCl)CCCl)cc2C)cc1`, the growth inhibition was 39%.

For `CN=C(N)N/N=C(\C)c1ccc2sc3ccc(/C(C)=N/NC(N)=NC)cc3c2c1`, the growth inhibition is 14%.

On to `c1cc2n[pH]nc2cn1` (stereo not given), for which the growth inhibition was -6%.

`O=[N+]([O-])c1ccc(Br)c([N+](=O)[O-])c1`: the growth inhibition was 98% (active).

With `O=C(CBr)NC1CCCCC1`, the growth inhibition was 93% (active).

As to `CC(C)C12C=C3CCC4C(C)(C(=O)O)CCCC4(C)C3(CC1)OO2` (stereo not given), the growth inhibition was 90% (active).

For the molecule `IC(I)=C(I)I`, the growth inhibition is 96% (active).

For the molecule `Clc1ccc2c(c1)C(c1ccccc1Cl)=NCC(SCCN1CCOCC1)=N2`, the growth inhibition is 98% (active).

`CCOP(=O)(OCC)/C(C#N)=C/c1ccc(Br)cc1`: the growth inhibition was 95% (active).

For the molecule `Cc1ccc(C(=O)C2C(c3ccccc3)N2C2CCCCC2)cc1` (stereo not given), the growth inhibition was 89% (active).

Turning to `CN(C)c1ncnc2c1ncn2C1OC(CO)C2NP(=O)(N(CCCl)CCCl)OC21` (stereo not given), the growth inhibition is 63%.

Regarding `Nc1nc(N)c(-c2ccc(Cl)c(Cl)c2)c(CCc2ccc(CNC(=O)c3cccc(S(=O)(=O)F)c3)cc2)n1`, the growth inhibition was 99% (active).

As to `C[CH2][Pb]([CH2]C)([CH2]C)[O]C(=O)COc1ccc(Cl)cc1Cl`, the growth inhibition is 94% (active).

For the molecule `O=C(OCC(CCl)OC(=O)C(Cl)(Cl)Cl)C(Cl)(Cl)Cl` (stereo not given), the growth inhibition was -16%.

The experiment is the same for the next values; noted with them: S. cerevisiae sgs1 mgt1 strain, at 50.0 µM, active compounds read high.
`O=[N+]([O-])c1cc[n+]([O-])c2ccccc12`: the growth inhibition was 54.9%.

Regarding `COc1c[c]([Hg][O]C(C)=O)c(OC)c(NC(=O)CC(C)=O)[c]1[Hg][O]C(C)=O`, the growth inhibition was 92.5% (active).

Regarding `CN(C)c1ccc(C2N(Cc3ccc(N(CCCl)CCCl)cc3)CCCN2Cc2ccc(N(CCCl)CCCl)cc2)cc1`, the growth inhibition is 76.7% (active).

Turning to `CC(=O)c1ccc(-[n+]2c(C)cc(-c3ccccc3)cc2C)cc1`, the growth inhibition was -13.6%.

For `[O]=[Sb]([OH])([OH])[c]1ccc(NC2OC(CO)C(O)C(O)C2O)cc1` (stereo not given), the growth inhibition is -13.8%.

For `CCC1CN1P(=O)(Oc1ccccc1)N1CC1CC` (stereo not given), the growth inhibition was -14.8%.

Take `CCN(CC)CC(=O)c1cc2ccccc2c2ccccc12`: the growth inhibition is 99.4% (active).

As for `O=C1CCCC1Cl` (stereo not given), the growth inhibition is 12.5%.

As to `N#C[S-].[La+3].c1ccc(-c2ccccn2)nc1.c1ccc(-c2ccccn2)nc1.c1ccc(-c2ccccn2)nc1`, the growth inhibition was 93% (active).

As to `O=c1s[se]c2ccccc12`, the growth inhibition was 90.1% (active).

Turning to `O=C(CCl)Nc1ccc(Cl)cc1`, the growth inhibition was 67.3%.

As to `O=C1N[C@H]2[C@H](O)[C@H](O)[C@@H](O)[C@H](O)[C@@H]2c2cc3c(c(O)c21)OCO3`, the growth inhibition is 67.2%.

In the case of `O=C(Nc1n[c]([Hg][Cl])[c]([Hg][Cl])s1)OCc1ccccc1`, the growth inhibition is 99.3% (active).

Consider `CC[C@@]1(O)C[C@H](OC2CC(N(C)C)C(O)C(C)O2)c2c(cc3c(c2O)C(=O)c2c(O)ccc(O)c2C3=O)[C@H]1C(=O)OC` (stereo not given in full), for which the growth inhibition is 92.5% (active).

For the molecule `CCCCCc1cc(O)c(CCCC)c(O)c1`, the growth inhibition is 99% (active).

Regarding `NC(=O)/C=C/c1ccc([As]=O)cc1` (stereo not given), the growth inhibition is 99.3% (active).

`O=[N+]([O-])c1cccc(SC(Cl)(Cl)Cl)c1`: the growth inhibition was 99.1% (active).

On to `COc1cc(/C=C(/C)[N+](=O)[O-])ccc1O`, for which the growth inhibition was 99.5% (active).

For the molecule `CCC[CH2][Sn]1([CH2]CCC)[O]CC(CN2CCOCC2)[O]1` (stereo not given), the growth inhibition is 91% (active).

Consider `O=C1CN2CCCCC2CN1` (stereo not given), for which the growth inhibition is -2.65%.

As for `CCC[CH2][Sn]([CH2]CCC)([O]C(=O)CCC(C)=O)[O]C(=O)CCC(C)=O`, the growth inhibition is 89.7% (active).

On to `C[CH2][Sn]([F])([CH2]C)[CH2]C`, for which the growth inhibition was 88.6% (active).

As to `CN(C)CCBr`, the growth inhibition was 92.9% (active).

As to `O=[N+]([O-])c1ccc2c3c(cccc13)CC2`, the growth inhibition is 0.9%.

`CC1=CC2CC(C)=C(CC[C@]3(C)CC[C@H]([C@@H](C)C(=O)O)OO3)C(C)(C)C2CC1` (stereo not given in full): the growth inhibition was 93% (active).

Consider `ClC(CN1CCCCC1)C(Cl)c1ccccc1` (stereo not given), for which the growth inhibition was 62%.

On to `CCOC(=O)c1ccc(N=Cc2ccc(N(CCCl)CCCl)cc2C)cc1`, for which the growth inhibition is 67.7%.

For the molecule `CN=C(N)N/N=C(\C)c1ccc2sc3ccc(/C(C)=N/NC(N)=NC)cc3c2c1`, the growth inhibition is 13%.

Turning to `c1cc2n[pH]nc2cn1` (stereo not given), the growth inhibition is 21.2%.

In the case of `O=[N+]([O-])c1ccc(Br)c([N+](=O)[O-])c1`, the growth inhibition was 99.2% (active).

As to `O=C(CBr)NC1CCCCC1`, the growth inhibition was 82.8% (active).

For `CC(C)C12C=C3CCC4C(C)(C(=O)O)CCCC4(C)C3(CC1)OO2` (stereo not given), the growth inhibition was 97.6% (active).

Take `IC(I)=C(I)I`: the growth inhibition is 91.9% (active).

In the case of `Clc1ccc2c(c1)C(c1ccccc1Cl)=NCC(SCCN1CCOCC1)=N2`, the growth inhibition is 89.7% (active).

On to `CCOP(=O)(OCC)/C(C#N)=C/c1ccc(Br)cc1`, for which the growth inhibition is 92.8% (active).

Consider `Cc1ccc(C(=O)C2C(c3ccccc3)N2C2CCCCC2)cc1` (stereo not given), for which the growth inhibition is 57.5%.

For `CN(C)c1ncnc2c1ncn2C1OC(CO)C2NP(=O)(N(CCCl)CCCl)OC21` (stereo not given), the growth inhibition is 71.2% (active).

For `Nc1nc(N)c(-c2ccc(Cl)c(Cl)c2)c(CCc2ccc(CNC(=O)c3cccc(S(=O)(=O)F)c3)cc2)n1`, the growth inhibition was 45.9%.

Take `C[CH2][Pb]([CH2]C)([CH2]C)[O]C(=O)COc1ccc(Cl)cc1Cl`: the growth inhibition was 95% (active).

On to `O=C(OCC(CCl)OC(=O)C(Cl)(Cl)Cl)C(Cl)(Cl)Cl` (stereo not given), for which the growth inhibition was 67%.
